Measured values taken from PubChem BioAssay (EPA / NIEHS).
Where “and” joins values, the source holds several entries; their conditions need not be identical. Identical values can stand only once. Calls of active or inactive are those of the source. Rule for the calls: active = hit-call score of the fitted dose curve at least 0.9, where 1 is the maximum; inactive = score below 0.9.

Read-out: Vascular cell adhesion molecule 1 (VCAM1), VCAM1 (gene 7412)
Experiment: BSK_4H_VCAM1: BioMAP Diversity Plus: 4H Assay for Vascular cell adhesion molecule 1 (VCAM1) Biomarker Activity (AID 2283033)
Settings: primary human endothelial cells (HUVEC); actives raise or lower the signal
Description: BSK_4H is a cell-based, multiplexed-readout assay that uses umbilical vein endothelium, a human vascular primary cell, with measurements taken at 24 hours after chemical dosing in a 96-well plate.BSK_4H_VCAM1 is an assay component measured in the BSK_4H assay. It measures VCAM-1 antibody related to regulation of gene expression using ELISA technology.Data from the assay component BSK_4H_VCAM1 was analyzed into 1 assay endpoint. This assay endpoint, BSK_4H_VCAM1, was analyzed with bidirectional fitting relative to DMSO as the negative control and baseline of activity. Using a type of binding reporter, gain or loss-of-signal activity can be used to understand changes in the signaling as they relate to the gene VCAM1. Furthermore, this assay endpoint can be referred to as a primary readout, because this assay has produced multiple assay endpoints where this one serves a signaling function. To generalize the intended target to other relatable targets, this assay endpoint is annotated to the cell adhesion molecules intended target family, where the subfamily is Immunoglobulin CAM.
The levels of cell surface (or secreted, indicated by the prefix "s") biomarker endpoints were measured by ELISA. Overt cytotoxicity to cells in confluent adherent cultures (all systems other than the BT system) was assessed by measuring total protein levels using sulforhodamine B (SRB) staining in parallel cultures at the time of biomarker measurements, indicated as SRB endpoints. For proliferation assays for adherent cell types, individual cell types are cultured at sub-confluence and relative cell numbers quantified by SRB staining at time points optimized for each system (48 h: 3C and CASM3C systems; 72 h: BT and HDF3CGF systems; 96 h: SAg system). SRB was performed by staining cells with 0.1% SRB after fixation with 10% TCA and reading wells at 560 nm.Viability and proliferation of PBMC (T cells) was quantified by Alamar Blue reduction for the SAg and BT systems. For PBMC viability (referred to as PBMC Cytotoxicity within the assay endpoint names), cells were plated (75,000/well in a 96-well plate) and then chemical samples added for 1 h before addition of activators, SEB and TSST-1 (20 ng/mL final concentration each). Cells were incubated for 90 h. Then, Alamar Blue (20 uL/well) (Invitrogen, Cat DAL1100) was added for 6 h, and the plates were read with a fluorescence microplate reader at 546/580 nm (excitation/emission). For PBMC proliferation, cells were plated and activated as above but incubated for only 16 h prior to addition of Alamar Blue. Plates were read after 6 h.

Row | SMILES | outcome | AC50
1 | CC1(C)CC(O)CC(C)(C)N1[O] | inactive | 
2 | COc1ccc(C(=O)/C(Br)=C\C(=O)O)cc1 |  | 22.1 µM (active) and 20 µM (active)
3 | C=CC(=O)OCC(C)OCC(C)OCC(C)OC(=O)C=C (stereo not given) |  | 10.1 µM (active)
4 | CCN1CN(CC)CN(CC)C1 | inactive | 
5 | CCOC(=O)C1=NOC(c2ccccc2)(c2ccccc2)C1 | inactive | 
6 | CCCC(C)C(=O)OCC (stereo not given) | inactive | 
7 | CCC1(C)C(=O)N(Cl)C(=O)N1Cl (stereo not given) | inactive | 
8 | Fc1ccc(Br)cc1 | inactive | 
9 | CCCCCCCO | inactive | 
10 | O=C1CCCCCCCCCCCN1 | inactive | 
11 | C1CNCCN1 | inactive | 
12 | CC(C)[N+](C)(CCOC(=O)C1c2ccccc2Oc2ccccc21)C(C)C | inactive | 
13 | C=CC(=O)OCCCCCCCC(C)C |  | 15.7 µM (active)
14 | CC/C=C\CCOC(=O)c1ccccc1O |  | 25.1 µM (active)
15 | C=CCCCCCCCCC=O | inactive | 
16 | CCOC(=O)C1=NN(c2ccc(Cl)cc2Cl)C(C)(C(=O)OCC)C1 (stereo not given) | inactive | 
17 | CC(C)c1cccc(C(C)C)c1N |  | 32 µM (active)
18 | C=CC(=O)NC(C)(C)C | inactive | 
19 | C=CC(=O)OCCCCCCOC(=O)C=C |  | 20 µM (active)
20 | CC=C(C)C=CC=C(C)C | inactive | 

Row | SMILES | outcome | AC50
21 | Oc1c(Cl)cc(Cl)c(Cl)c1Cl |  | 20 µM (active)
22 | CCCCC1C(=O)N(c2ccccc2)N(c2ccccc2)C1=O | inactive | 
23 | CC=C(C)C(C)=O | inactive | 
24 | Nc1ccc(C(=O)O)cc1 | inactive | 
25 | CC(C)CCCCCOC(=O)CS | inactive | 
26 | O=C(O)C(F)(F)C(F)(F)C(F)(F)C(F)(F)C(=O)O | inactive | 
27 | Clc1cc(Cl)c(Cl)c(Cl)c1Cl |  | 20 µM (active)
28 | CCCCCCOC(=O)CCCCC(=O)OCCCCCC | inactive | 
29 | CC1=CC=C(C(C)C)CC1 | inactive | 
30 | c1ccc(Nc2cccc3ccccc23)cc1 |  | 31.4 µM (active) and 28.8 µM (active)
31 | COC(OC)(C(=O)c1ccccc1)c1ccccc1 | inactive | 
32 | O=C(Oc1ccccc1)c1ccccc1C(=O)Oc1ccccc1 | inactive | 
33 | O=C(Cl)c1c(Cl)c(Cl)c(C(=O)Cl)c(Cl)c1Cl | inactive | 
34 | CCCCCCCCCCCC(=O)N(C)CC(=O)O |  | 3.87 µM (active) and 2.41 µM (active)
35 | COc1ccc(C(=O)c2ccccc2)c(O)c1 |  | 29.1 µM (active)
36 | CC(C)C(=O)OCCc1ccccc1 | inactive | 
37 | CC(CCC(=O)O)(c1ccc(O)cc1)c1ccc(O)cc1 | inactive | 
38 | C[N+](C)(C)CCCNS(=O)(=O)C(F)(F)C(F)(F)C(F)(F)C(F)(F)C(F)(F)C(F)(F)C(F)(F)C(F)(F)F | inactive | 
39 | C=C(C)C(=O)OCCCCCCCCCCCC | inactive | 
40 | C=CC(=O)NCOCCCC | inactive | 
